# The source made the active and inactive calls. How the calls were made is not given here.
# System: Neuropilin-2 / VEGF-C interaction (human)
# Assay: inhibitors of NRP2–VEGF-C binding, biochemical, microplate binding format, z-score (AID 743281); on z-score: test concentration not given here
# Details: microplate NRP2/VEGF-C binding assay; stronger effect = lower value
Structure (SMILES),z-score,outcome
CNNCc1ccc(C(=O)NC(C)C)cc1,-0.83 (inactive),–
Nc1nc2c(ncn2CCC(CO)CO)c(=O)[nH]1,–,inactive
O=C1CC2(CCCC2)CC(=O)N1CCNCC1COc2ccccc2O1 (stereo not drawn),0.317 (inactive),–
Cn1nnc2c(C(N)=O)ncn2c1=O,-0.72 (inactive),–
O=C1[C@H]2CCCC[C@H]2C(=O)N1CCCCN1CCN(c2nsc3ccccc23)CC1,-0.553 (inactive),–
O=C(O)CCNC(=O)c1ccc(N=Nc2ccc(O)c(C(=O)O)c2)cc1,–,inactive
CC(Oc1c(Cl)cccc1Cl)C1=NCCN1 (stereo not drawn),0.439 (inactive),–
CN1CCN(C2=Nc3cc(F)ccc3Cc3ccccc32)CC1,-0.511 (inactive),–
COC(=O)C1=C(C)NC(C)=C(C(=O)OC(C)C)C1c1cccc2nonc12 (stereo not drawn),-2.69 (inactive),–
CCOc1cc(N)c(Cl)cc1C(=O)NCC1CN(Cc2ccc(F)cc2)CCO1 (stereo not drawn),0.948 (inactive),–
O=c1c(-c2ccccc2)c1-c1ccccc1,-0.326 (inactive),–
O=C1Nc2ccc(Cl)cc2[C@@](C#CC2CC2)(C(F)(F)F)O1,0.939 (inactive),–
Nc1nc(N)nc(-c2cc(Cl)ccc2Cl)n1,0.00875 (inactive),–
OCCOCCN1CCN(C2=Nc3ccccc3Sc3ccccc32)CC1,0.105 (inactive),–
CC(=O)Nc1ccc(CC(=O)O)cc1,-0.00496 (inactive),–
O=c1[nH]cnc2c1ncn2[C@H]1CC[C@@H](CO)O1,–,inactive
COC(=O)C1=C(C)NC(C)=C(C(=O)O[C@@H]2CCCN(Cc3ccccc3)C2)[C@@H]1c1cccc([N+](=O)[O-])c1,1.67 (inactive),–
Cc1c(O)cccc1C(=O)N[C@@H](CSc1ccccc1)[C@H](O)CN1C[C@H]2CCCC[C@H]2C[C@H]1C(=O)NC(C)(C)C,0.175 (inactive),–
CCc1nn(CCCN2CCN(c3cccc(Cl)c3)CC2)c(=O)n1CCOc1ccccc1,0.854 (inactive),–

Structure (SMILES),z-score,outcome
Nc1[nH]c(=O)ncc1F,-0.751 (inactive),–
O=C1CCc2ccc(OCCCCN3CCN(c4cccc(Cl)c4Cl)CC3)cc2N1,1.76 (inactive),–
COc1cc(C(=O)NC2CCCNC2)cc(OC)c1OC (stereo not drawn),-0.315 (inactive),–
COc1ccc(C(=O)NCc2ccc(OCCN(C)C)cc2)cc1OC,-0.08 (inactive),–
COCc1c(C(C)C)nc(C(C)C)c(/C=C/[C@@H](O)C[C@@H](O)CC(=O)O)c1-c1ccc(F)cc1,-0.18 (inactive),–
CC(C)(C)C(O)/C=C/c1ccc2c(c1)OCO2 (stereo not drawn),-0.389 (inactive),–
Cc1ccnc2c1NC(=O)c1cccnc1N2C1CC1,-1.18 (inactive),–
CCOc1cc(CC(=O)N[C@@H](CC(C)C)c2ccccc2N2CCCCC2)ccc1C(=O)O,-0.286 (inactive),–
Nc1c2c(nc3c1CCC3)CCCC2,-0.236 (inactive),–
CCOC(=O)OC(C)OC1=C(C(=O)Nc2ccccn2)N(C)S(=O)(=O)c2ccccc21 (stereo not drawn),-0.884 (inactive),–
CN1CCN(c2c(F)cc3c(=O)c(C(=O)O)cn4c3c2SCC4)CC1,–,inactive
Cc1nc2n(c(=O)c1CCN1CCC(c3noc4cc(F)ccc34)CC1)CCCC2,-1.5 (inactive),–
O=C(O)/C=C/c1ccc(Cn2ccnc2)cc1,-0.108 (inactive),–
O=C(NCCO[N+](=O)[O-])c1cccnc1,-0.101 (inactive),–
Cc1nc2ccc(CN(C)c3ccc(C(=O)N[C@@H](CCC(=O)O)C(=O)O)s3)cc2c(=O)[nH]1,–,inactive
CCCN1CCCC[C@H]1C(=O)Nc1c(C)cccc1C,0.543 (inactive),–
COc1cc2c(cc1OC)C(=O)C(CC1CCN(Cc3ccccc3)CC1)C2 (stereo not drawn),0.0126 (inactive),–
N#Cc1ccc(C(c2ccc(C#N)cc2)n2cncn2)cc1,-0.196 (inactive),–
Cc1[nH]cnc1CN1CCc2c(c3ccccc3n2C)C1=O,0.471 (inactive),–

# Reference: PubChem BioAssay
